# Hits are enriched below; roughly 2.9% of the tested compounds scored in any of these assays.
# MEKK2 mut-MEK5: signal of MEK5 binding to mutant human MEKK2 PB1 domain; percent response, % at 10 µM; 290,000 compounds, 0.35% hits; bead flow cytometry, Alexa488-MEK5 binding to MEKK2 mutant; in the data active means percent response above about 24%, passing the limit was not always enough
# MEKK2 WT-MEK5: raises or lowers MEK5 binding to wildtype human MEKK2 PB1 domain; bead flow cytometry, Alexa488-MEK5 binding to MEKK2 WT; actives lie on both sides; Q9Y2U5; AID 1531; binding response (% of control), % at 10 µM; 290,000 compounds, 1.1% hits; in the data active means binding response below about 67% or above about 130%
# CRFR2-BP ag: agonists of human CRF-binding protein/CRF-R2 receptor complex. HEK293 CRF-R2/CRF-BP, calcium dye fluorescence (FLIPR); percent of saturating CRF peptide response. AID 588473. activation, % at 13.2 µM. 350,000 compounds, 0.46% hits;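 active means activation of at least 50%, plus an integration ratio under a set limit after plate pattern correction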;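 further: plate controls were neutral control wells without compound for no effect and CRF at EC100 for full effect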
# MEKK3 PB1 HTS: MEKK3-MEK5 PB1 interaction, increase or decrease. Q99759. AID 1529. bead-based flow cytometry, Alexa488-MEK5 binding to MEKK3; actives lie on both sides; 0 = blocked by unlabeled MEK5, 100 = vehicle. binding response (% of control), % at 10 µM. 290,000 compounds, 1.4% hits;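 active means binding response more than 3 SD above or below the average of its plate-row segment, actives on both sides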;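 further: Alexa488 bead fluorescence after subtracting the streptavidin-only scavenger bead signal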
# Target sequence (Q99759 whole entry, looked up): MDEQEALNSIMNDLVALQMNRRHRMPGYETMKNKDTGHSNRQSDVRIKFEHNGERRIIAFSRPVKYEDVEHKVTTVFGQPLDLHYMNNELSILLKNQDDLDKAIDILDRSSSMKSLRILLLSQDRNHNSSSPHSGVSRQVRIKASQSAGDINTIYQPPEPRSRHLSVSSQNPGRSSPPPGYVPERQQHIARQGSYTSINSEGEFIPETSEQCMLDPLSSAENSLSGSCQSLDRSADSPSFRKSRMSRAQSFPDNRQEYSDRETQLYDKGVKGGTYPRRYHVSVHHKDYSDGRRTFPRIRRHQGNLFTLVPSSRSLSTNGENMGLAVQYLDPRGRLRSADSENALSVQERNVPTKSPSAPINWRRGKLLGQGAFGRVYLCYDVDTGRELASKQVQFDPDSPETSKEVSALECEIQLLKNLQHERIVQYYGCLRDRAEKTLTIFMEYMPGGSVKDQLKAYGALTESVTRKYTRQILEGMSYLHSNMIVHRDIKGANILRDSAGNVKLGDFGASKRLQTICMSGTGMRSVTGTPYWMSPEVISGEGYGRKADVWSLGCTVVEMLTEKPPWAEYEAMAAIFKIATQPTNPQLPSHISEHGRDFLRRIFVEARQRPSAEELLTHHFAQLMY
# CRFBP-R2 block: blocks CRF-induced signaling of the CRF-BP/CRF-R2 complex. inhibition, % at 11.8 µM. 350,000 compounds, 0.59% hits. HEK293 CRF-R2/CRF-BP, CRF-induced calcium fluorescence;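 active means inhibition of the ligand-induced calcium signal above about 50% at the single tested concentration, limit read from the data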
# ABCB6 inh 2: human ABCB6 transporter inhibition; fluorescence ratio to DMSO, % at 10 µM; K562-ABCB6 porphyrin accumulation, flow cytometry, 1 h; hits give low values; 360,000 compounds, 0.19% hits;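 active means fluorescence ratio to DMSO below 75%, the collection mean minus 3 SD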;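 further: signal is porphyrin accumulated inside mitochondria; 100% equals median channel fluorescence of DMSO control wells; lower ratio means ABCB6 inhibition with less porphyrin fluorescence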
# MEKK2wt confirm: raises or lowers MEK5 binding to wildtype human MEKK2, retest; AID 1892; bead flow cytometry, Alexa488-MEK5 binding to MEKK2 WT; actives lie on both sides; binding response (% of control), % at 10 µM; 5,900 compounds, 2.4% hits; shares compounds with MEKK3 PB1 HTS; in the data active means binding response below about 16% or above about 210%; inactive means in between
# MEKK2mut-MEK5: signal of MEK5 binding to mutant human MEKK2, retest | 5,900 compounds, 2% hits | percent response, % at 10 µM | bead flow cytometry, Alexa488-MEK5 binding to MEKK2 mutant | AID 1893 | shares compounds with MEKK3 PB1 HTS; in the data active means percent response mostly above about 71%, no sharp cut-off; inactive means mostly below about 38%;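 further: higher means compound restores mutant binding toward wildtype level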
# MEKK3-MEK5 inh: MEKK3-MEK5 PB1 inhibition, single concentration confirmation; shares compounds with MEKK3 PB1 HTS; bead flow cytometry, Alexa488-MEK5 binding to MEKK3; hits give low values; binding response (% of control), % at 10 µM; 5,900 compounds, 1.8% hits;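 active means binding response below 72% of control, or above a set upper limit, though filed actives all read lower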;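 further: 100% = DMSO only wells and 0% = binding blocked by excess unlabeled MEK5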
# * hit, by the source's call; i = inactive; / = no result shown; [ ] = dose if it differs, or a comment.
SMILES,MEKK2 mut-MEK5,MEKK2 WT-MEK5,CRFR2-BP ag,MEKK3 PB1 HTS,CRFBP-R2 block,ABCB6 inh 2,MEKK2wt confirm,MEKK2mut-MEK5,MEKK3-MEK5 inh
COc1ccc(NC(=O)c2ccccc2N2C(=O)C3C4C=CC(C5CC45)C3C2=O)c(OC)c1 (stereo not given),-5,97,-2,102,2,92,/,/,/
Cc1onc(-c2ccccc2)c1C(=O)NC(=S)NNC(=O)c1ccncc1,1,107,0,131*,-34,103,105,-2,100
COCCNC(=O)C(OC(=O)c1ccco1)c1ccccc1OC (stereo not given),6,122,0,123*,13,99,100,-4,98
N#Cc1cccc(NC(=O)c2cncn2-c2ccccc2)c1,-16,84,0,83,1,92,/,/,/
CCOc1ccccc1N1CCN(C(=S)NCc2ccco2)CC1,-1,92,-2,64*[inhibitor],6,102,107,5,107
CC1(C)Cc2c(c(N3CCOCC3)nc3sc(-c4ccc(C(=O)O)o4)c(N)c23)CO1,62*,-5.0*,3,80,-36,359,89,-2,93
COc1ccc(NC(=O)c2cccc(N3C(=O)NC4CC3(C)Oc3ccccc34)c2)cc1 (stereo not given),8,122,-1,133*,-13,88,99,1,99
CC(Sc1nc(-c2ccccc2)cc(C(F)(F)F)n1)C(=O)N1CCC(C(N)=O)CC1 (stereo not given),-12,83,-1,75*[inhibitor],3,98,97,-5,100
O=C(Nc1cccc2ccccc12)NC1CCCCC1,7,105,-1,105,3,95,/,/,/
O=C(CN1CCN(c2ccc(F)cc2)CC1)NCc1ccc(Cl)cc1,4,102,-1,99,-1,97,/,/,/
CCn1c(CC(=O)Nc2ccc(F)cc2)nnc1SCC(=O)Nc1nncs1,8,108,0,101,4,98,/,/,/
CCN(C(=O)c1cn(C)c(=O)c2ccccc12)c1ccccc1F,9,106,-1,106,-6,100,/,/,/
O=C(OCCC1Oc2cccnc2NC1=O)c1ccc(F)cc1 (stereo not given),0,98,-1,99,-9,96,/,/,/
CC#CCN1c2ccccc2[C@]23C[C@@H](C(=O)OC)N(C(=O)c4ccco4)C2=NC(C(=O)OC)=C(C(=O)OC)[C@H]13,3,151*,-2,126,-4,101,95,-4,92
Cc1cc(C)cc(OCc2ccc(C(=O)O)o2)c1,1,94,-1,100,5,95,/,/,/
O=C(CN1CCOCC1)Nc1ccccc1Sc1ccc(Cl)cc1,0,103,2,129*,-37,96,98,-7,100
CC(C)=C(NC(=O)c1ccccc1)C(=O)N/N=C/c1ccc(O)cc1,0,19*[inhibitor],1,100,21,110,101,2,100
CN(C)/C=N/c1nc2nccc(-c3ccccc3)n2n1,-16,56,-2,47*[inhibitor],-2,94,93,-6,90
O/C(=C\c1nc2ccccc2[nH]1)c1cccs1,5,102,21,101,-15,110,/,/,/
CCOC(=O)CCSc1nc(C)c2cc(OC)ccc2n1,2,90,0,72*[inhibitor],1,100,80,-17,76
CCn1c(=O)c2ccccc2n2c(SCC(N)=O)nnc12,3,104,0,106,-7,108,/,/,/
CCn1cc(S(=O)(=O)Nc2cc(C)ccc2F)cn1,4,98,0,102,-3,95,/,/,/
Cc1nnc(-n2ncc(C#N)c2N)c2nn(-c3cccc(Cl)c3)c(C)c12,2,97,1,95,42,100,/,/,/
Cc1ccc(S(=O)(=O)N(CC(=O)Nc2ccc(Cl)c([N+](=O)[O-])c2)C2CCCCC2)cc1,27,146*,-2,107,24,98,132,20,106
CC(NC(=S)NCCc1ccccc1)C(c1cccs1)N1CCN(Cc2ccccc2)CC1 (stereo not given),14,138*,11,81,-20,99,148,35,113
SMILES,MEKK2 mut-MEK5,MEKK2 WT-MEK5,CRFR2-BP ag,MEKK3 PB1 HTS,CRFBP-R2 block,ABCB6 inh 2,MEKK2wt confirm,MEKK2mut-MEK5,MEKK3-MEK5 inh
Cc1cccnc1NC(=S)Nc1ccc(F)cc1F,7,104,-1,102,-2,104,/,/,/
CCCCc1nnc(SC(C)C(=O)Nc2nccs2)n1C (stereo not given),-6,97,0,99,-2,95,/,/,/
Cc1ccccc1NC(=O)c1c(C)nc(SCC(=O)OCc2ccccc2)c(C#N)c1-c1ccc(F)cc1,1,111,3,144*,-14,97,101,-5,98
O=C1OC(c2ccccc2)=C/C1=C\N1CCOCC1,-16,2.0*[inhibitor],0,2.0*[inhibitor],10,98,107,3,105
CCN(Cc1ccncc1)C(=O)CCc1nnc(CCc2ccccc2OC)o1,-8,80,0,70*[inhibitor],-7,97,99,-6,101
CC(/C=C/c1ccccc1)=N/NC(=O)C(O)c1ccccc1 (stereo not given),1,112,-2,156*,7,113,101,1,101
Cc1cc(NC(=O)c2ccccc2Cl)no1,-30,59,4,35*[inhibitor],-6,105,106,-1,99
CCOC(=O)CC(NC(=O)c1cc2cc(Cl)cc(Cl)c2oc1=O)c1cccc([N+](=O)[O-])c1 (stereo not given),1,79,1,53*[inhibitor],-12,93,99,-5,101
Cc1cc(N/N=C/c2ccccc2Cl)nc(NCc2ccccc2)n1,37,146*,-3,103,-24,95,172,56,108
CCOC(=O)N1CCN(C(=O)C2CCN(C(=O)c3cc(OC)cc(OC)c3)CC2)CC1,1,103,2,142*,-5,95,108,4,101
CCCCN(C(=O)c1cccs1)C1CCS(=O)(=O)C1 (stereo not given),/,/,1,/,-1,98,/,/,/
CC(C)Cc1ccc(-c2cc3nc(NCC4CC4)ccn3n2)cc1,/,/,/,/,/,93,/,/,/
CCN(CC)CCC(c1ccc(OC)cc1)c1c(O)cc(OC)cc1OC (stereo not given),1,95,-2,90,-8,101,/,/,/
CC(CNC(=O)COc1ccc2c(c1)OCO2)c1ccccc1 (stereo not given),/,/,0,/,7,98,/,/,/

# Bioassay records from PubChem BioAssay.
